# Reference: ChEMBL document CHEMBL3988442, “University of Dundee, Small-Polar-MMV Screening Library” (2021)
# Biological target: Sialic acid-binding Ig-like lectin 9 (Homo sapiens) (UniProt Q9Y336)
# Assay: Hs-Siglec9 ALPHAscreen SOP 20170721
# Design: scale not given: direction of the effect not stated beside the values
# Conditions: 10 µM
# Chain of Sialic acid-binding Ig-like lectin 9 (Homo sapiens) (Q9Y336 whole entry): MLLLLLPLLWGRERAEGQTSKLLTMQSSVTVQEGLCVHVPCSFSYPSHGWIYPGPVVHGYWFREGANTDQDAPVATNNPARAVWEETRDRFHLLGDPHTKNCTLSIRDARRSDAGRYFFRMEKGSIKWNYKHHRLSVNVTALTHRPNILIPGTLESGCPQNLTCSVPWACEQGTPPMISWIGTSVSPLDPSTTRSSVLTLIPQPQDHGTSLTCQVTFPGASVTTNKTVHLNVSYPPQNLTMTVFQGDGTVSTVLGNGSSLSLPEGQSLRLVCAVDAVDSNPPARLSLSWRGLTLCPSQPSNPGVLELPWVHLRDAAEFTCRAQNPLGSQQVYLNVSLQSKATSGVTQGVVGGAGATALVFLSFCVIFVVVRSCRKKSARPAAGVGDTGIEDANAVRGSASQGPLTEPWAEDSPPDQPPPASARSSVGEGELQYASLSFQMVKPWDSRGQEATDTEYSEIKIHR
row,Compound,Percent Effect
1,CN(C)CC1(O)CCN(S(=O)(=O)c2ccc(F)cc2)C1 (stereo not given),-4.76%
2,CCc1noc(C(C)N2CCN(Cc3nc(C)c(C)o3)CC2)n1 (stereo not given),1.87%
3,CS(=O)(=O)CCC(=O)NC1(c2cccc(Br)c2)CC1,18.2%
4,Fc1cccc(CN2CCC(c3n[nH]c4ncccc34)CC2)c1F,6.41%
5,CN(C)C(=O)CN1CCC2(CCN(Cc3nccs3)CC2)C1=O,-5.07%
6,CCc1nnc2n1CCN(C(=O)C(C)COCc1ccccc1)C2 (stereo not given),-4.15%
7,Cc1ccc(N2CC3(COCCN(Cc4cccnc4)C3)OCC2=O)s1 (stereo not given),-4.32%
8,Cc1nc(C)n(CC2CN(Cc3cccnc3)CCO2)n1 (stereo not given),-5.07%
9,COc1ccc(C2=CCN(C(=O)CN(C)CC(C)C#N)CC2)cc1 (stereo not given),7.49%
10,CC(NC(=O)Cn1cccn1)c1ccc2c(c1)OCCCO2 (stereo not given),1.54%
11,CCn1cnnc1CNC(=O)N1CCN(Cc2ccccc2)CC1,-6.22%
12,NC(=O)Nc1cccc(Oc2ccccn2)c1,-0.357%
13,Cc1ccc(CN(Cc2ccccn2)C2CC(C)(C)NC(C)(C)C2)s1,7.72%
14,CC(C)c1nccn1CCCNC(=O)c1ccc(-c2cncnc2)nc1,8.21%
15,Cc1nc(CN2CCN(CC(=O)Nc3c(C)cccc3C)CC2)no1,-7.52%
16,c1cnn(Cc2nnc(C3CCN(C4CCOCC4)CC3)n2C2CC2)c1,24.9%
17,CCc1noc(CN2CCCC2c2noc(C3CC3)n2)n1 (stereo not given),-6.88%
18,Fc1ccc(OCCCN2CCOC(Cn3cncn3)C2)cc1 (stereo not given),5.51%
19,CS(=O)(=O)NCCCN1CCCCC1c1cc2ccccc2[nH]1 (stereo not given),11.7%
20,CCC1=N[C@@]2(CC[C@@H]3CN(Cc4ccc(Cl)cc4)C[C@@H]32)C(=O)N1,-3.03%

row,Compound,Percent Effect
1,NC(=O)C1(c2cnccn2)CCCN1Cc1cc2ccccc2o1 (stereo not given),3.94%
2,CS(=O)(=O)N1CCCCCC1C1CCN(c2ncccc2C#N)CC1 (stereo not given),3.04%
3,CC(C)CN1Cc2c(C(=O)N(C)C)ncn2-c2ccccc2S1(=O)=O,-3.11%
4,CC(C)N1CCC(Cc2cncc(-c3ccccc3C(=O)O)n2)CC1,5.58%
5,O=C(c1ccsc1)N1CC[C@H]2C[C@@H](c3nnc(C4CC4)o3)O[C@@H]2C1,-4.04%
6,Cn1nnc2c1C(COCC1CC1)CN(C(=O)Cc1ccsc1)C2 (stereo not given),0.591%
7,Cc1noc(C)c1CN1CC[C@@H](OCC2CC2)[C@@H](Cc2ccccc2)C1,-2.52%
8,Cc1ccc(CC2CCCN2CC(=O)NCc2ccccn2)cc1 (stereo not given),3.27%
9,CCCC1CCCN(Cc2csc(-c3cnn(C)c3)n2)CC1 (stereo not given),-3.96%
10,COc1c(CNCC(O)c2cccc(F)c2)c(C(C)C)nn1C (stereo not given),-13.3%
11,CC(NC(=O)NCCCO)c1ccc2c(c1)OCCO2 (stereo not given),-1.77%
12,Cc1c(C2CCCN(C(=O)C3CC3)C2)n2c(nc1=O)CCC2 (stereo not given),-4.63%
13,CCn1cc(CN2CCCn3nc(CCC(=O)NCCO)cc3C2)cn1,4.51%
14,Fc1ccc2[nH]c(C3CCCN3CCc3ccccn3)nc2c1 (stereo not given),9.65%
15,O=C(CCc1cscn1)N1CCCC1c1noc(C2CC2)n1 (stereo not given),6.15%
16,CCn1c(CN2CCCN(C(=O)OC)CC2)nc2c(F)cccc21,7.02%
17,Cc1nc(C)n(CC2CN(Cc3cccc(C(N)=O)c3)CCO2)n1 (stereo not given),-4.05%
18,O=C(C1CC(=O)N(C2CCCC2)C1)N1CCN(CCn2cccc2)CC1 (stereo not given),19.8%
19,CCN(Cc1nc2c(cnn2C)c(=O)[nH]1)c1ccc(OC)c(OC)c1,-0.321%
20,NC(=O)C1CCN(Cc2cccc(NC(=O)c3ccsc3)c2)CC1,5.05%

# Test system: Trypanosoma cruzi
# Assay: Trypanosoma cruzi phosphomannomutase and mannose-1-phosphate guanylyltransferase assay
# Type: functional
# Design: scale not given: direction of the effect not stated beside the values
# Conditions: 10 µM
row,Compound,Percent Effect
1,CN(C)CC1(O)CCN(S(=O)(=O)c2ccc(F)cc2)C1 (stereo not given),3.36%
2,CCc1noc(C(C)N2CCN(Cc3nc(C)c(C)o3)CC2)n1 (stereo not given),-6.39%
3,CS(=O)(=O)CCC(=O)NC1(c2cccc(Br)c2)CC1,6.37%
4,Fc1cccc(CN2CCC(c3n[nH]c4ncccc34)CC2)c1F,7.71%
5,CN(C)C(=O)CN1CCC2(CCN(Cc3nccs3)CC2)C1=O,-9.46%
6,CCc1nnc2n1CCN(C(=O)C(C)COCc1ccccc1)C2 (stereo not given),7.94%
7,Cc1ccc(N2CC3(COCCN(Cc4cccnc4)C3)OCC2=O)s1 (stereo not given),-2.27%
8,Cc1nc(C)n(CC2CN(Cc3cccnc3)CCO2)n1 (stereo not given),-2.33%
9,COc1ccc(C2=CCN(C(=O)CN(C)CC(C)C#N)CC2)cc1 (stereo not given),10.5%
10,CC(NC(=O)Cn1cccn1)c1ccc2c(c1)OCCCO2 (stereo not given),6.55%
11,CCn1cnnc1CNC(=O)N1CCN(Cc2ccccc2)CC1,6.95%
12,NC(=O)Nc1cccc(Oc2ccccn2)c1,-3.99%
13,Cc1ccc(CN(Cc2ccccn2)C2CC(C)(C)NC(C)(C)C2)s1,-3.95%
14,CC(C)c1nccn1CCCNC(=O)c1ccc(-c2cncnc2)nc1,3.21%
15,Cc1nc(CN2CCN(CC(=O)Nc3c(C)cccc3C)CC2)no1,5.58%
16,c1cnn(Cc2nnc(C3CCN(C4CCOCC4)CC3)n2C2CC2)c1,3.99%
17,CCc1noc(CN2CCCC2c2noc(C3CC3)n2)n1 (stereo not given),3.68%
18,Fc1ccc(OCCCN2CCOC(Cn3cncn3)C2)cc1 (stereo not given),3.79%
19,CS(=O)(=O)NCCCN1CCCCC1c1cc2ccccc2[nH]1 (stereo not given),8.03%
20,CCC1=N[C@@]2(CC[C@@H]3CN(Cc4ccc(Cl)cc4)C[C@@H]32)C(=O)N1,-7.72%

row,Compound,Percent Effect
1,NC(=O)C1(c2cnccn2)CCCN1Cc1cc2ccccc2o1 (stereo not given),-1.78%
2,CS(=O)(=O)N1CCCCCC1C1CCN(c2ncccc2C#N)CC1 (stereo not given),6.58%
3,CC(C)CN1Cc2c(C(=O)N(C)C)ncn2-c2ccccc2S1(=O)=O,-2.83%
4,CC(C)N1CCC(Cc2cncc(-c3ccccc3C(=O)O)n2)CC1,-4.13%
5,O=C(c1ccsc1)N1CC[C@H]2C[C@@H](c3nnc(C4CC4)o3)O[C@@H]2C1,-1.08%
6,Cn1nnc2c1C(COCC1CC1)CN(C(=O)Cc1ccsc1)C2 (stereo not given),4.63%
7,Cc1noc(C)c1CN1CC[C@@H](OCC2CC2)[C@@H](Cc2ccccc2)C1,3.15%
8,Cc1ccc(CC2CCCN2CC(=O)NCc2ccccn2)cc1 (stereo not given),-1.66%
9,CCCC1CCCN(Cc2csc(-c3cnn(C)c3)n2)CC1 (stereo not given),-0.376%
10,COc1c(CNCC(O)c2cccc(F)c2)c(C(C)C)nn1C (stereo not given),-4.6%
11,CC(NC(=O)NCCCO)c1ccc2c(c1)OCCO2 (stereo not given),1.76%
12,Cc1c(C2CCCN(C(=O)C3CC3)C2)n2c(nc1=O)CCC2 (stereo not given),-0.593%
13,CCn1cc(CN2CCCn3nc(CCC(=O)NCCO)cc3C2)cn1,-5.41%
14,Fc1ccc2[nH]c(C3CCCN3CCc3ccccn3)nc2c1 (stereo not given),1.98%
15,O=C(CCc1cscn1)N1CCCC1c1noc(C2CC2)n1 (stereo not given),-1.42%
16,CCn1c(CN2CCCN(C(=O)OC)CC2)nc2c(F)cccc21,-3.95%
17,Cc1nc(C)n(CC2CN(Cc3cccc(C(N)=O)c3)CCO2)n1 (stereo not given),-4.69%
18,O=C(C1CC(=O)N(C2CCCC2)C1)N1CCN(CCn2cccc2)CC1 (stereo not given),2.82%
19,CCN(Cc1nc2c(cnn2C)c(=O)[nH]1)c1ccc(OC)c(OC)c1,0.513%
20,NC(=O)C1CCN(Cc2cccc(NC(=O)c3ccsc3)c2)CC1,3.99%
